Results taken from paper PMC7862700, “An all-to-all approach to the identification of sequence-specific readers for epigenetic DNA modifications on cytosine”.

Experiments:
Test in all cases: DAPPL (digital affinity profiling via proximity ligation, sequencing); 10 mM Tris-HCl pH 7.5, 50 mM NaCl, 1 mM DTT, 4% glycerol, room temperature, 30 min; GST-TFs on glutathione beads, 16-mer random dsDNA library, 0.1% formaldehyde crosslink after washing; high values mean tight binding
[1] = target: T1, FLI1 (Homo sapiens, UniProt Q01543 1-452); conditions: protein: recombinant; tags: N-terminal GST; dsDNA, one strand shown
T1 sequence: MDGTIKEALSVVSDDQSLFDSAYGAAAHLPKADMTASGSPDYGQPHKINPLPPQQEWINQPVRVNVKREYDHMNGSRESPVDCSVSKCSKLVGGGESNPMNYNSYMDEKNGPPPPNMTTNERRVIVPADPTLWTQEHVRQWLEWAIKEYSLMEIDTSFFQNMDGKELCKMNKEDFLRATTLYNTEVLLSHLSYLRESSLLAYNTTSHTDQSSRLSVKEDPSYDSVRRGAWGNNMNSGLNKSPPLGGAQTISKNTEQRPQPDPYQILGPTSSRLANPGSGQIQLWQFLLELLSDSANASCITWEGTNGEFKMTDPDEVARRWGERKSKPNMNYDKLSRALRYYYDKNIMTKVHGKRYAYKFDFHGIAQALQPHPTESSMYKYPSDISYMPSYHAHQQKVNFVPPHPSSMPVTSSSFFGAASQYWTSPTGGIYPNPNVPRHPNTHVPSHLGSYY
How it was run: (§1)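 GST fusions of human transcription factors were expressed in yeast and captured with glutathione beads. Once given DNA barcodes and pooled alongside a tag-only sample, they were incubated for 30 min at room temperature with 200 nmole of a random double-stranded 16-mer DNA library in Tris/NaCl/DTT/glycerol buffer, then washed, crosslinked (0.1% formaldehyde), proximity-ligated, PCR-amplified and sequenced on an Illumina NextSeq500. The binding signal of each hexamer is its read frequency for a factor divided by its frequency for the tag-only sample.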

[2] = target: T2, ELK1 (Homo sapiens, UniProt P19419 1-428); conditions: protein: recombinant; tags: N-terminal GST; dsDNA, one strand shown
T2 sequence: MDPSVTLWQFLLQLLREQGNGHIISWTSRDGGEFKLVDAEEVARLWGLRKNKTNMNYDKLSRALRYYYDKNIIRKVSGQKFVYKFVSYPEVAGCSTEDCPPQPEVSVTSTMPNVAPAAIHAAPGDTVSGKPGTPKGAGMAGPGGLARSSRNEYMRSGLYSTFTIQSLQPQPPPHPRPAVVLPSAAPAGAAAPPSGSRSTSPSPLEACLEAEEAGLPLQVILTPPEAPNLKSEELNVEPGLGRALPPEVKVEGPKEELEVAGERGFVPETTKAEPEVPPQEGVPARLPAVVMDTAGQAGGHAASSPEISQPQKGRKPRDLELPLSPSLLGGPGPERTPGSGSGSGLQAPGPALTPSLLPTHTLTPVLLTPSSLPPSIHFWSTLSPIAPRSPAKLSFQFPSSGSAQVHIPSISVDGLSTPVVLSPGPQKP
How it was run: as §1

[3] = target: T3, GABPA (Homo sapiens, UniProt Q06546 1-454); conditions: protein: recombinant; tags: N-terminal GST; dsDNA, one strand shown
T3 sequence: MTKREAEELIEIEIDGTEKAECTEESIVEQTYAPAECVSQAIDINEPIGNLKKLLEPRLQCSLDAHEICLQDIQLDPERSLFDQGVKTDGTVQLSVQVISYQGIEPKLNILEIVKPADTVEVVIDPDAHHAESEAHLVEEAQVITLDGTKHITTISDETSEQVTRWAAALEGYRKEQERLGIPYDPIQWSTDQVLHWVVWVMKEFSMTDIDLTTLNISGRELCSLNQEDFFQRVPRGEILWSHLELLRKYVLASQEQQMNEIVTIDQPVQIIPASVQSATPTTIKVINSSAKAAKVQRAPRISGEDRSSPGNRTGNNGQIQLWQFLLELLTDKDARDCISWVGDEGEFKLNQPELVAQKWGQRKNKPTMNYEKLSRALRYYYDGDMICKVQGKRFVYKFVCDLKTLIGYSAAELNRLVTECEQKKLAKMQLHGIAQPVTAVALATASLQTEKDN
How it was run: as §1

[4] = target: T4, ERG (Homo sapiens, UniProt P11308 1-479); conditions: protein: recombinant; tags: N-terminal GST; dsDNA, one strand shown
T4 sequence: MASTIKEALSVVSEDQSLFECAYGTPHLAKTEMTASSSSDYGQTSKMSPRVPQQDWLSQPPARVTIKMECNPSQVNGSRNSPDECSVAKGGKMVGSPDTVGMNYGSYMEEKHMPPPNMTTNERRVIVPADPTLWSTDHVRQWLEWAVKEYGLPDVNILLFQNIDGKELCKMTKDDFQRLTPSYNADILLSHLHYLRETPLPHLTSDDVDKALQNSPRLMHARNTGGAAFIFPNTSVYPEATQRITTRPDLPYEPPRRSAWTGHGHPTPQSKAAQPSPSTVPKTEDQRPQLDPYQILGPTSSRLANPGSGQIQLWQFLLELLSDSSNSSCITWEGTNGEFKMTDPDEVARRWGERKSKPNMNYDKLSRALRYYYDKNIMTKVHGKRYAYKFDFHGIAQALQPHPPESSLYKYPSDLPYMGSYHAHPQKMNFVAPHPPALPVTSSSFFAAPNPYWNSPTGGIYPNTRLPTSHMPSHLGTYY
How it was run: as §1

[5] = target: ELF1 (Homo sapiens, UniProt P32519 1-619); conditions: protein: recombinant; tags: N-terminal GST; dsDNA, one strand shown
ELF1, sequence (P32519 whole entry): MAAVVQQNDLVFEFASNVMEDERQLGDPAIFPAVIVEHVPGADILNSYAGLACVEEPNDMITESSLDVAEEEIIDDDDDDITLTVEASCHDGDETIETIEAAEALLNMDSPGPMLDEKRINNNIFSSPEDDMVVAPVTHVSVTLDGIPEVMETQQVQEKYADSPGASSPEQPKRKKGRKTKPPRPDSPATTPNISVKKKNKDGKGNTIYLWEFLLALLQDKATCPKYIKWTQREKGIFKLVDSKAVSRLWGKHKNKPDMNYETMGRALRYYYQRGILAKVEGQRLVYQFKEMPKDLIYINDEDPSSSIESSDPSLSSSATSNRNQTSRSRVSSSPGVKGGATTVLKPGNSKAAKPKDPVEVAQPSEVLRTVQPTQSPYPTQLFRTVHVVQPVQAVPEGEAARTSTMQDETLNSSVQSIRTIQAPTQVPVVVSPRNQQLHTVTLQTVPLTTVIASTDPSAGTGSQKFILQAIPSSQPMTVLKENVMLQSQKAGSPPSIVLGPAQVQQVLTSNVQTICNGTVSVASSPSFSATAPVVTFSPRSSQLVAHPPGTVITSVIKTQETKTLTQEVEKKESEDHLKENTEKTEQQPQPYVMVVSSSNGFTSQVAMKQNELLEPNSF
How it was run: as §1

[6] = target: T5, EHF (Homo sapiens, UniProt Q9NZC4 1-300); conditions: protein: recombinant; tags: N-terminal GST; dsDNA, one strand shown
T5 sequence: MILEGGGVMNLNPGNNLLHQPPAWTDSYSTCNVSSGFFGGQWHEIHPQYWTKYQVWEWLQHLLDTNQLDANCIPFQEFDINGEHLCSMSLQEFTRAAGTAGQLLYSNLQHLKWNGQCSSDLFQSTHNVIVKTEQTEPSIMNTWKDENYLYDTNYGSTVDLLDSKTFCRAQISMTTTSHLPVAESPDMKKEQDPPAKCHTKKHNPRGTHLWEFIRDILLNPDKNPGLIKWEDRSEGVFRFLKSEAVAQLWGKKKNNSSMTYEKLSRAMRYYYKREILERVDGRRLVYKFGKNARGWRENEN
How it was run: as §1

[7] = target: SPI1 (Homo sapiens, UniProt P17947 1-270); conditions: protein: recombinant; tags: N-terminal GST; dsDNA, one strand shown
How it was run: as §1

[8] = target: SPIB (Homo sapiens, UniProt Q01892 1-262); conditions: protein: recombinant; tags: N-terminal GST; dsDNA, one strand shown
SPIB, sequence (Q01892 whole entry): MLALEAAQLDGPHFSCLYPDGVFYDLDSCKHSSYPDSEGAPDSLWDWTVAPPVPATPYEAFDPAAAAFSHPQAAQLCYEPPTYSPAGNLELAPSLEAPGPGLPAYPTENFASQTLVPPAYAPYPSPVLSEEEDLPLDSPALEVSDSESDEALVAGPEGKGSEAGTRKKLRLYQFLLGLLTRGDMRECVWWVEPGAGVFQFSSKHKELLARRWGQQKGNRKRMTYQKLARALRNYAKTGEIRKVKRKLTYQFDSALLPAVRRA
How it was run: as §1

[9] = target: T6, ELK3 (Homo sapiens, UniProt P41970 1-407); conditions: protein: recombinant; tags: N-terminal GST; dsDNA, one strand shown
T6 sequence: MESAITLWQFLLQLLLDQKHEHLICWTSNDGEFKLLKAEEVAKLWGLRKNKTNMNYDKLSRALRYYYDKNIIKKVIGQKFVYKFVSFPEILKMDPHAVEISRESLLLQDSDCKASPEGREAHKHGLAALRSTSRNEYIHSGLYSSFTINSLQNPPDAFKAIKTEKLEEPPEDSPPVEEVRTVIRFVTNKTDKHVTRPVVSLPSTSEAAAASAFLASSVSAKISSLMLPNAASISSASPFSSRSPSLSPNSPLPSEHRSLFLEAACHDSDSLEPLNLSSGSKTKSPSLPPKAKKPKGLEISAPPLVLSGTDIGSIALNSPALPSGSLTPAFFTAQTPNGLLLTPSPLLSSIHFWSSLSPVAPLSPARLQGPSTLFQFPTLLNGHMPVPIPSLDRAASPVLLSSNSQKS
How it was run: as §1

[10] = target: T7, FEV (Homo sapiens, UniProt Q99581 1-238); conditions: protein: recombinant; tags: N-terminal GST; dsDNA, one strand shown
T7 sequence: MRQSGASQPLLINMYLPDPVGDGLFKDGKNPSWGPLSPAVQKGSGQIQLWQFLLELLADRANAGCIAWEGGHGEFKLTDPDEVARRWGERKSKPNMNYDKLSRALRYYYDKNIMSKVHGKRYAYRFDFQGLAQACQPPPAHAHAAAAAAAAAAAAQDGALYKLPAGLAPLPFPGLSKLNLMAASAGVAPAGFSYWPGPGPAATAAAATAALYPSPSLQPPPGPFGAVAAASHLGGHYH
How it was run: as §1

[11] = target: ETV5 (Homo sapiens, UniProt P41161 1-510); conditions: protein: recombinant; tags: N-terminal GST; dsDNA, one strand shown
ETV5, sequence (P41161 whole entry): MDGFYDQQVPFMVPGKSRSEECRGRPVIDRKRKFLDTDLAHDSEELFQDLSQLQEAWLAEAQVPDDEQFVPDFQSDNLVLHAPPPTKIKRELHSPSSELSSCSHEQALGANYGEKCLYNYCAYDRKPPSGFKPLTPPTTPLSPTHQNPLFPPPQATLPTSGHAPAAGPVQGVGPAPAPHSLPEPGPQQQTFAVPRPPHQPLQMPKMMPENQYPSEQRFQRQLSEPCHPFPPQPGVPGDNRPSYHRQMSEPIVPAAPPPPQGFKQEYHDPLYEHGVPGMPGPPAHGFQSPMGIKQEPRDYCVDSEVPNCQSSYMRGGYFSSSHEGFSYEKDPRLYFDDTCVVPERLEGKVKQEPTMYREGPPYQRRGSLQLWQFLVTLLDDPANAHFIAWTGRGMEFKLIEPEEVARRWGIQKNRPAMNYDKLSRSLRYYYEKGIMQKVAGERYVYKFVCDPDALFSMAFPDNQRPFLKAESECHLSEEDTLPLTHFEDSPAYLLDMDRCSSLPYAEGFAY
How it was run: as §1

[12] = target: HSF1 (Homo sapiens, UniProt Q00613 1-529); conditions: protein: recombinant; tags: N-terminal GST; chain copies: 3; dsDNA, one strand shown
HSF1, sequence (Q00613 whole entry): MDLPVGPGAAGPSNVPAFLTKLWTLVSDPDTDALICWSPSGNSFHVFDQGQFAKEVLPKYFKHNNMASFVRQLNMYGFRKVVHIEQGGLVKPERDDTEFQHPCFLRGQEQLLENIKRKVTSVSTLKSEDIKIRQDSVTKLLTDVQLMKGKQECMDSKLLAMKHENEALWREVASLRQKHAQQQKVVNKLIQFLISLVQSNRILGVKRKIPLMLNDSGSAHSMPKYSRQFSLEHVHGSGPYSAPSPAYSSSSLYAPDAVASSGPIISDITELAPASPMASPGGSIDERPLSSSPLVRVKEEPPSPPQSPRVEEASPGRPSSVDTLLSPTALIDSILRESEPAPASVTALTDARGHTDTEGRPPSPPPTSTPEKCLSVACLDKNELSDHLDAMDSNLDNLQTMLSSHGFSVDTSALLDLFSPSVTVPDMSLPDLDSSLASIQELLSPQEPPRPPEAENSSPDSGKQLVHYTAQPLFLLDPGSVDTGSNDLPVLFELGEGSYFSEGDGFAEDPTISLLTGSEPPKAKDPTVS
How it was run: as §1

[13] = target: T8, SPIC (Homo sapiens, UniProt Q8N5J4 1-248); conditions: protein: recombinant; tags: N-terminal GST; dsDNA, one strand shown
T8 sequence: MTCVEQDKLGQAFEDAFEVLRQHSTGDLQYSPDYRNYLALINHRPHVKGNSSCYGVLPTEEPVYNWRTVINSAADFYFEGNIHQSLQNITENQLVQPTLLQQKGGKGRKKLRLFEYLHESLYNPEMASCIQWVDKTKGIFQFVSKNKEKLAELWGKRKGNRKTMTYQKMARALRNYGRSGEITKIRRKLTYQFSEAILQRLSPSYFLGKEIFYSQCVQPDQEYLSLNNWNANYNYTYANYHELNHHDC
How it was run: as §1

[14] = target: ELF4 (Homo sapiens, UniProt Q99607 1-663); conditions: protein: recombinant; tags: N-terminal GST; dsDNA, one strand shown
ELF4, sequence (Q99607 whole entry): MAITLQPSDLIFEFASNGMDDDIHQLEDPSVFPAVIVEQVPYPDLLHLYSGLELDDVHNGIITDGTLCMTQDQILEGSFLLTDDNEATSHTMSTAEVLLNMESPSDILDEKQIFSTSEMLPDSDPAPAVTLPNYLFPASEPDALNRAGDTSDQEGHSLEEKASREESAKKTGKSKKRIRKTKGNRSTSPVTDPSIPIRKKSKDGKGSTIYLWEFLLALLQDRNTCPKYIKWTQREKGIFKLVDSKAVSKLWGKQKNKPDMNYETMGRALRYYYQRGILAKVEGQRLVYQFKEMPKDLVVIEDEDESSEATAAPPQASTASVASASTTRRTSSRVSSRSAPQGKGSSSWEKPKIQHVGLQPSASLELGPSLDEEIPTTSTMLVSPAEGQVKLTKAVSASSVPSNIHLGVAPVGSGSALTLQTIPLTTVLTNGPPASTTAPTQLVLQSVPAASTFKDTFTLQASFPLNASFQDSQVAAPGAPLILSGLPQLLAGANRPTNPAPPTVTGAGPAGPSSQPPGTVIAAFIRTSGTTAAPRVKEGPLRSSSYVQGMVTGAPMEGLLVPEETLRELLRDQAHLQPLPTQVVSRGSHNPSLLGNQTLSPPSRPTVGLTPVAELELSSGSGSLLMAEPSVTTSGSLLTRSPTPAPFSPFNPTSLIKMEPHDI
How it was run: as §1

[15] = target: T9, ELK4 (Homo sapiens, UniProt P28324-2 1-405); conditions: protein: recombinant; tags: N-terminal GST; dsDNA, one strand shown
T9 sequence: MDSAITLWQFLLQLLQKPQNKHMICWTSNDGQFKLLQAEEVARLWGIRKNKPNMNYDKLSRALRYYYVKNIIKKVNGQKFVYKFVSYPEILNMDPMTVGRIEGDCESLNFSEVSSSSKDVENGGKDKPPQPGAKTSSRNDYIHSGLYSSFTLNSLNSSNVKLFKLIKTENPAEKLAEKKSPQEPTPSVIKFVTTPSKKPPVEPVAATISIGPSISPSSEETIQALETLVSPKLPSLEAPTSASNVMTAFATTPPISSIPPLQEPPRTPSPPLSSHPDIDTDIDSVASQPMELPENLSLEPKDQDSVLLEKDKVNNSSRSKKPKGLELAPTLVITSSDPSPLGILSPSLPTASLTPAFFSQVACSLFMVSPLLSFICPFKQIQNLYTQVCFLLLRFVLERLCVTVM
How it was run: as §1

[16] = target: T10, ETV2 (Homo sapiens, UniProt O00321 1-342); conditions: protein: recombinant; tags: N-terminal GST; dsDNA, one strand shown
T10 sequence: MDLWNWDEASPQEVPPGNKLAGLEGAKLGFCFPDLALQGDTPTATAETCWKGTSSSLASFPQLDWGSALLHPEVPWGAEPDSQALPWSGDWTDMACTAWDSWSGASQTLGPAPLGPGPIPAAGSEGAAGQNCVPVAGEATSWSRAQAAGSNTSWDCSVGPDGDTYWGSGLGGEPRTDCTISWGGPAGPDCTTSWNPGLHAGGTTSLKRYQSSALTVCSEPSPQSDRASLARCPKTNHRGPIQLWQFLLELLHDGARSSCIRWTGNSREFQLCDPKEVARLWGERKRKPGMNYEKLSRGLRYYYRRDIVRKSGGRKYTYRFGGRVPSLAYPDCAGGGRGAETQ
How it was run: as §1

[17] = target: T11, ELF3 (Homo sapiens, UniProt P78545 1-371); conditions: protein: recombinant; tags: N-terminal GST; dsDNA, one strand shown
T11 sequence: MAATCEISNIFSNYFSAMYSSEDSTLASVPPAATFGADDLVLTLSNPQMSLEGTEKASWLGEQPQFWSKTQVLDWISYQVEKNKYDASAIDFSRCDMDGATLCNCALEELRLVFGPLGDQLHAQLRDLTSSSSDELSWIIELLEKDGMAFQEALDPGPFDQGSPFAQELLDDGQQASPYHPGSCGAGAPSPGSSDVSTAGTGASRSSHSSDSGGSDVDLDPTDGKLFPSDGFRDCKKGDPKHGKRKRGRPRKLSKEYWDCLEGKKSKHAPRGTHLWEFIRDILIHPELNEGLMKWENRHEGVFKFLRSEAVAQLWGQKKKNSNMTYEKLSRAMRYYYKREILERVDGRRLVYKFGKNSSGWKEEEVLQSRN
How it was run: as §1

[18] = target: CRX (Homo sapiens, UniProt O43186 1-299); conditions: protein: recombinant; tags: N-terminal GST; dsDNA, one strand shown
CRX, sequence (O43186 whole entry): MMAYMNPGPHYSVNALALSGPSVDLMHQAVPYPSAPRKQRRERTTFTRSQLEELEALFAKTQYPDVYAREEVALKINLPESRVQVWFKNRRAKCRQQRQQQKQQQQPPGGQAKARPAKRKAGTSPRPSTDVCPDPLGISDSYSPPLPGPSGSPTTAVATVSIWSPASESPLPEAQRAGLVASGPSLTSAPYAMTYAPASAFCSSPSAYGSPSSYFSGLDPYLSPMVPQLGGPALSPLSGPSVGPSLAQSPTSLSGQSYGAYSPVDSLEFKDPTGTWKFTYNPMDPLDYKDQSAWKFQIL
How it was run: as §1

[19] = target: ETV1 (Homo sapiens, UniProt P50549 1-477); conditions: protein: recombinant; tags: N-terminal GST; dsDNA, one strand shown
ETV1, sequence (P50549 whole entry): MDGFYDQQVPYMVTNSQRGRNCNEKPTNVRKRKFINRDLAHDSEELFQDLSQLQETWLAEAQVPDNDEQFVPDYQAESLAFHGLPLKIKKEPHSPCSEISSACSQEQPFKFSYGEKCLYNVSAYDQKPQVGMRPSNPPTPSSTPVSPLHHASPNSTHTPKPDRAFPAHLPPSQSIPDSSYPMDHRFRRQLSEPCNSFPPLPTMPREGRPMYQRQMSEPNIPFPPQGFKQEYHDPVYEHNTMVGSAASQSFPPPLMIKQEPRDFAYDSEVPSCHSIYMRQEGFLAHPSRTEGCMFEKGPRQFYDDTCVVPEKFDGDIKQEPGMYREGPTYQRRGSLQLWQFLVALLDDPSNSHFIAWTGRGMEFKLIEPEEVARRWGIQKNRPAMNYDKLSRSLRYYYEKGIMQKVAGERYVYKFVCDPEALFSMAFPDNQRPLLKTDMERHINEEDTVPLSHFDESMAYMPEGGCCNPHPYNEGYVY
How it was run: as §1

With GAAATA the binding signal [1] was 1.45 fold enrichment (6-mer frequency, TF over GST control), the binding signal [2] was 1.42 fold enrichment (6-mer frequency, TF over GST control) and the binding signal [3] was 1.48 fold enrichment (6-mer frequency, TF over GST control). For the same sequence, the binding signal [4] was 1.61 fold enrichment (6-mer frequency, TF over GST control), the binding signal [5] was 1.45 fold enrichment (6-mer frequency, TF over GST control) and the binding signal [6] was 1.64 fold enrichment (6-mer frequency, TF over GST control). The binding signal [7] was 1.49 fold enrichment (6-mer frequency, TF over GST control), the binding signal [8] was 1.54 fold enrichment (6-mer frequency, TF over GST control) and the binding signal [9] was 1.5 fold enrichment (6-mer frequency, TF over GST control). The binding signal [10] was 1.54 fold enrichment (6-mer frequency, TF over GST control), the binding signal [11] was 1.63 fold enrichment (6-mer frequency, TF over GST control) and the binding signal [12] was 1.21 fold enrichment (6-mer frequency, TF over GST control). For the same sequence, the binding signal [13] was 1.43 fold enrichment (6-mer frequency, TF over GST control), the binding signal [14] was 1.35 fold enrichment (6-mer frequency, TF over GST control) and the binding signal [15] was 1.39 fold enrichment (6-mer frequency, TF over GST control). The binding signal [16] was 1.42 fold enrichment (6-mer frequency, TF over GST control), the binding signal [17] was 1.62 fold enrichment (6-mer frequency, TF over GST control) and the binding signal [18] was 1.11 fold enrichment (6-mer frequency, TF over GST control). For the same sequence, the binding signal [19] was 1.54 fold enrichment (6-mer frequency, TF over GST control).
